# The panel holds about 83,000 compounds, 20% with a hit somewhere; the sample as a whole holds those more often.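 The test compound was applied at a single concentration to cells in 96-well plates for 48 hours, and percent growth was recorded.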 A number with no mark means an inactive call. Calls of active or inactive are those of the source. Rule for the calls: active = growth percent below 10; inactive = the rest.
# Assays:
# Test in all cases: NCI-60 one-dose screen, 48 h (100 = growth as untreated, 0 = no growth, -100 = all killed)
# Conditions in all cases: 10 µM
# RPMI-8226 leukemia = test system: RPMI-8226 leukemia
# OVCAR-8 ovarian = test system: OVCAR-8 ovarian
# OVCAR-5 ovarian = test system: OVCAR-5 ovarian
# OVCAR-4 ovarian = test system: OVCAR-4 ovarian
# SK-OV-3 ovarian = test system: SK-OV-3 ovarian
# IGROV1 ovarian = test system: IGROV1 ovarian
# OVCAR-3 ovarian = test system: OVCAR-3 ovarian
# HS 578T breast = test system: HS 578T breast
# NCI/ADR-RES ovarian = test system: NCI/ADR-RES ovarian
# BT-549 breast = test system: BT-549 breast
# MDA-MB-435 melanoma = test system: MDA-MB-435 melanoma
# SW-620 colon = test system: SW-620 colon
# MCF7 breast = test system: MCF7 breast
# HCT-116 colon = test system: HCT-116 colon
# HCC-2998 colon = test system: HCC-2998 colon
# T-47D breast = test system: T-47D breast
# KM12 colon = test system: KM12 colon
SMILES,growth (RPMI-8226 leukemia),growth (OVCAR-8 ovarian),growth (OVCAR-5 ovarian),growth (OVCAR-4 ovarian),growth (SK-OV-3 ovarian),growth (IGROV1 ovarian),growth (OVCAR-3 ovarian),growth (HS 578T breast),growth (NCI/ADR-RES ovarian),growth (BT-549 breast),growth (MDA-MB-435 melanoma),growth (SW-620 colon),growth (MCF7 breast),growth (HCT-116 colon),growth (HCC-2998 colon),growth (T-47D breast),growth (KM12 colon)
Cc1[nH]nc2c1C(c1cnn(C)c1)C(C#N)=C(N)O2 (centres undefined),99.3%,99.8%,109%,101%,103%,106%,106%,104%,108%,102%,101%,102%,98%,104%,110%,,
CCN(CC)CCOc1nc2ccccc2c2c1-c1ccc(OC)cc1C2=O,-14.3% (active),6.78% (active),25.8%,6.09% (active),43.5%,-37.9% (active),-18.6% (active),1.77% (active),-12.8% (active),,-6.62% (active),-13.3% (active),0.376% (active),-93% (active),14.8%,47.1%,-45.2% (active)
COc1cc2nc(Nc3cccc(C(=O)O)c3)nc(N)c2cc1OC,307%,105%,114%,103%,107%,16.4%,101%,93.4%,133%,,,96.3%,97.8%,-100% (active),135%,105%,108%
O=C1OCC2=C1C(c1ccc(Cl)c(Cl)c1)c1cc3c(cc1N2CCO)OCCO3 (centres undefined),18.7%,27.7%,34.3%,55.7%,29.5%,34.6%,-53.7% (active),-13.3% (active),3.69% (active),,-52.6% (active),19%,20.4%,19.8%,,62.2%,4.49% (active)
O=C(Nc1nc2ccc(F)cc2s1)c1cc(-c2ccc(F)cc2)n2nc(-c3ccccc3)cc2n1,97.7%,38.6%,107%,17.9%,86.4%,122%,82.8%,73.3%,53%,,62.7%,62.4%,80.6%,79.1%,99.8%,75.2%,65.9%
COc1ccc(/C=C2/CN(C(=O)c3ccc(C)cc3)C/C(=C\c3ccc(OC)cc3)C2=O)cc1,-6.11% (active),88.9%,109%,83.8%,99.1%,89.8%,90.7%,92%,86.7%,94%,41.3%,71.3%,32.8%,-27% (active),71.3%,,
CS(=O)(=O)Nc1ccc(Nc2c3ccccc3nc3cc(N)ccc23)cc1,21.6%,24.8%,56.6%,43.2%,32%,37.5%,15.3%,23.7%,96.5%,,53.6%,39.8%,6.57% (active),28%,35.2%,-14.5% (active),5.56% (active)
CN(C)CCNC(=O)c1cccn2c(=O)c3cc4ccccc4cc3nc12,-29.2% (active),-9.49% (active),29.6%,-3.24% (active),19.5%,19.3%,-15.3% (active),-14.5% (active),5.94% (active),,-68.6% (active),-11.9% (active),4.71% (active),-41% (active),,5.57% (active),-10.2% (active)
O=S(=O)(Nc1ccccn1)c1ccc(N=Nc2ccc(O)c3ncccc23)cc1,-15.1% (active),1.26% (active),22.4%,8.85% (active),-7.21% (active),-1.59% (active),14.4%,13.5%,14.1%,,10.1%,11.7%,5.03% (active),10.6%,35.7%,-6.2% (active),14.1%
Cc1cc(=O)[nH]c(N/N=C/c2ccccc2O)n1,68.6%,83.3%,95.2%,22.4%,78.3%,59.6%,6.7% (active),104%,16.3%,101%,72.1%,56.5%,4.95% (active),8.06% (active),54.3%,,51.2%
COc1ccc2c(c1)sc1nc(-c3ccccc3)c(-c3ccsc3)n12,15.2%,30.8%,51.6%,62.8%,23.5%,31.1%,-51.6% (active),3.75% (active),9.35% (active),,-39.6% (active),19.4%,13.5%,,11.6%,57%,19.4%
O=C1N=NC2=C1c1c3ccccc3c(O)n1CC2,101%,101%,103%,106%,100%,117%,127%,147%,105%,110%,99.8%,106%,94.2%,93.9%,101%,,109%
O=C(Nc1cccc(-n2cc(-c3ccncc3)c(-c3ccc(O)c(Cl)c3)n2)c1)c1cc(C(F)(F)F)cc(C(F)(F)F)c1,28.8%,42.9%,75%,53.9%,87.7%,71.8%,35.7%,60.2%,58.5%,79.7%,52%,67.7%,27.3%,44.1%,33.3%,,27.1%
O=C1/C(=C\c2cn(C(=O)c3ccc(Cl)cc3)c3ccccc23)c2ccccc2N1C(=O)c1ccc(Cl)cc1,57.5%,78.7%,115%,72%,77%,80%,84.3%,80.5%,83.4%,,97.6%,93.1%,71.1%,65.1%,,61.7%,24.3%
Cc1cc2ccccc2nc1-c1ccccc1F,101%,102%,106%,117%,96.4%,129%,105%,106%,112%,92.2%,111%,106%,101%,102%,109%,,110%
O=C(Nc1ccncc1)C(=O)c1cn(S(=O)(=O)c2cccc3ccccc23)c2ccccc12,43.1%,92.4%,102%,79.6%,87.9%,73.8%,88.2%,100%,78.4%,,-7.64% (active),71.4%,52.3%,45.8%,64.8%,70.9%,55%
CCOC(=O)C1(CC(C)C)CCOC1=O (centres undefined),95.6%,93.8%,97%,95.5%,101%,119%,104%,110%,98.8%,105%,104%,98.3%,93.5%,107%,106%,,99.3%
CC(C)N(CCNc1nc(C(Cl)(Cl)Cl)nc2cc(Cl)ccc12)C(C)C,3.61% (active),-73.9% (active),-11.1% (active),7.56% (active),-27.6% (active),-38.4% (active),-37.5% (active),12%,,,-47.2% (active),-30.6% (active),-85.6% (active),,-50.2% (active),5.12% (active),-79.1% (active)
